# According to PubChem BioAssay AID1578 (Sanford-Burnham Center for Chemical Genomics, 2009):
# Screen size: about 290,000 compounds; about 3,000 (1%) were called active. The sample as a whole holds a higher share of actives than the screen did. A number with no mark means an inactive call. Cut-off read from the data, not from the text of the source: active = inhibition mostly above about 36% (no sharp cut-off); inactive = mostly below about 34%.
# Assay: inhibition of NOD1-driven NF-kB reporter – cell-based, luminescence, uHTS, primary screen (AID 1578);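 note: HEK-293T reporter cells stimulated with the NOD1 agonist gamma-tri-DAP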
# Settings: NOD1-driven NF-kB luciferase reporter cells, at 4 µM, stronger effect = higher value
row,SMILES,inhibition
1,CCOC(=O)c1c(Nc2ccccc2)sc(/C=C2\C=Nc3ccccc32)c1O,-68%
2,COc1ccc(/C=N\NC(=O)c2ccccc2F)cc1COc1ccc(F)cc1F,31.2%
3,COc1ccc(-c2cc(C(=O)N/N=C(\C)c3ccco3)c3ccccc3n2)c(OC)c1,-42.5%
4,COc1ccc(COc2cc(-c3cccc(OC)c3)nc3ccc(NC(=O)c4ccc(OC)cc4)cc23)cc1,41.3%
5,CC(=O)Nc1cccc(C(=O)/C=C/c2ccc(C)cc2)c1,34.7%
6,CCCCOC(=O)c1cccnc1,9.9%
7,CC1CC(C)CN(c2ncnc3c2cnn3-c2ccc(Cl)cc2)C1 (stereo not drawn),1.3%
8,COc1cc(O)cc(O)c1C(=O)/C=C/c1ccccc1,49.8% (active)
9,O=[N+]([O-])c1cccc(-c2nc3ccccc3s/c2=N/O)c1,2.3%
10,CC(/C=C/c1ccccc1)=N\NC(=O)c1ccc(Br)cc1,43.7%
11,Cc1ccc(C(=O)NCc2nnc(SCC(=O)NC(C)c3ccccc3)n2C)cc1 (stereo not drawn),-35.4%
12,CNC(=O)COC(=O)c1ccc(OCC(=O)Nc2ccccc2OC)c(OC)c1,-18.6%
13,O=C(c1ccc(Cl)c(S(=O)(=O)N2CCCC2)c1)N1CCN(c2ccc(F)cc2)CC1,0.4%
14,O=C(NC(=S)Nc1ncccn1)c1ccc(Cl)cc1Cl,-41.6%
15,C=CCc1cccc(/C=N/NC(=O)C(=O)Nc2ccc(C)cc2)c1O,-24.6%
16,Cc1nc2ccc(S(=O)(=O)NCC(=O)N3CCN(c4ccccn4)CC3)cc2s1,8.2%
17,CN1C/C(=C/c2cccnc2)C(=O)/C(=C/c2cccnc2)C1,37%
18,COc1ccc(OCC(=O)N2CCc3ccccc3C2)cc1,-21.2%
19,Cc1oc(-c2ccccc2Cl)nc1CSc1nc2c(c(=O)[nH]1)CCC2,34%
20,O=C(C1=C(O)C(=O)N(c2nccs2)C1c1ccccc1)c1cc2ccccc2o1 (stereo not drawn),-8.9%
21,Cc1cc(C)n(C(=O)CNC(=O)c2ccccc2Br)n1,-28.7%
22,C=CCN(c1nc(C)c(Br)c(OC)n1)S(=O)(=O)c1ccc(C)cc1,-14%
23,CCN(CC)C(=O)Oc1ccc2ccccc2c1Cl,-86.7%
24,COc1ccc(OC)c(N/C=C/C(=O)c2ccccc2)c1,62.5% (active)

row,SMILES,inhibition
1,COc1ccc(N(CC(=O)NCc2ccco2)C(=O)CNS(=O)(=O)c2ccc(Cl)cc2)cc1,4.6%
2,CCOC(=O)c1[nH]cnc1C(=O)Nc1ccc([N+](=O)[O-])cc1,-7.2%
3,c1ccc2c(CCNc3ncnc4nc[nH]c34)cccc2c1,62% (active)
4,CCOC(=O)c1[nH]ncc1CN1CCCC(C(=O)c2ccc(OC)c(OC)c2)C1 (stereo not drawn),111% (active)
5,CC(C(=O)N(C1CC1)C1(C(=O)Nc2ccccc2)CCCC1)N1C(=O)c2ccccc2C1=O (stereo not drawn),7.8%
6,O=C(CCn1nnc2ccccc21)N1CCN(c2ccccc2)CC1,7.2%
7,O=C(Nc1ccncc1)Nc1cccc(C(F)(F)F)c1,3.5%
8,S=c1nc(NCCc2ccccc2Cl)c2ccccc2[nH]1,-4%
9,O=C(O)c1cccc(Nc2ncnc3ccc(Br)cc23)c1,-10.3%
10,Cc1ccc(C(=O)Nc2ccc(S(=O)(=O)Nc3cnc4ccccc4n3)cc2)cc1,-14.5%
11,COc1ccc(/C=N/NC(=O)c2c(-c3ccccc3)noc2C)cc1[N+](=O)[O-],-15.9%
12,COc1cc(/C=C/C(=O)c2ccc3c(c2)OCO3)cc(Cl)c1O,13.2%
13,COc1cc(-c2cc(C(=O)Nc3ccc(O)cc3)c3ccccc3n2)cc(OC)c1OC,6.4%
14,CC1CC(NC(=O)c2ncn[nH]2)CC(C)(C)C1 (stereo not drawn),84.5% (active)
15,N#Cc1nc(COc2ccc(Cl)cc2Cl)oc1N1CCN(c2ccccc2)CC1,21.8%
16,CCN(CC)S(=O)(=O)c1ccc(C(=O)NCCCn2ccnc2)cc1,-65.6%
17,CCc1ccc(-c2cn3nc(C)c(C)nc3n2)cc1,76.1% (active)
18,Cc1nnc2sc(-c3ccc(-c4ccc(Cl)c(C(F)(F)F)c4)o3)nn12,-9.3%
19,Cc1ccc(C)c(NC(=O)C2CCCN(S(=O)(=O)c3c(C)noc3/C=C/N(C)C)C2)c1 (stereo not drawn),-11.5%
20,Cc1nc2c(ccc3nc(NC(=O)C4CC4)sc32)s1,69% (active)
21,Cc1ccc(C2N(c3cccc(Cl)c3)C(=O)N3CCCN23)cc1 (stereo not drawn),4.2%
22,COc1ccc(C=O)cc1OC(=O)N1CCOCC1,-9.3%
23,C/C(=N\NC(N)=O)c1ccccc1,-34.5%
24,CCc1ccc(C(=O)COC(=O)C(CCSC)NC(=O)c2ccccc2)cc1 (stereo not drawn),16.6%

row,SMILES,inhibition
1,CSc1ccccc1C(=O)Nc1cccc(N(C)S(C)(=O)=O)c1,-8.4%
2,Cc1ccc(C(=O)Nc2cccc(C(F)(F)F)c2)cc1Nc1cnccn1,-3.7%
3,CN=C1SC(CC(=O)Nc2ccc(F)cc2F)C(=O)N1/N=C/c1ccc(OC(F)F)c(OC)c1 (stereo not drawn),-35.2%
4,COC(=O)C1C2C=CC3(CN(CCc4ccccc4)C(=O)C13)O2 (stereo not drawn),-14.5%
5,C[n+]1cccc2c(Br)ccc([O-])c21,-5.6%
6,CCOC(=O)Cn1nnnc1CN(Cc1ccc(OC)cc1)Cc1cc2cc(C)cc(C)c2[nH]c1=O,-21.1%
7,Cc1nc2ccc(C(=O)NCc3ccc4c(c3)OCO4)cc2s1,11.9%
8,O=C(O)c1ccc2c(=O)n3c(nc2c1)/C(=C/c1ccc(C(F)(F)F)cc1)CC3,1.9%
9,O=C(CN1CC[C@@]2(O)CCCC[C@H]2[C@@H]1c1ccc(F)cc1)NCc1ccco1,-15%
10,Cc1ccc(S(=O)(=O)Nc2ccccc2C(N)=O)cc1,-11.8%
11,O=C(C1COc2ccccc2O1)N1CCc2ccccc2C1 (stereo not drawn),45.7% (active)
12,COC(=O)CC1=NN(c2nc3ccccc3s2)C(=O)/C1=C/N(C)C,-19.7%
13,Cc1cc(C(=O)N2CCCC(CCC(=O)N3CCN(c4ccccn4)CC3)C2)c(C)o1 (stereo not drawn),-25.2%
14,COc1ccc(/C=C/C(=O)C(C(N)=O)=C2SCCS2)cc1,-16.2%
15,COc1ccc(CCNC(=S)Nc2cccc(C)c2C)cc1,-19.9%
16,COC(=O)N/N=C/c1cc(Cl)cc(Cl)c1OCc1ccccc1F,-1.4%
17,CC(C)(C)c1cnnn1-c1ccc(C(=O)CCl)cc1,77.3% (active)
18,CC(=O)Nc1ccc(OCc2cccc3ccccc23)cc1,29.7%
19,N#C/C(=C\c1ccc(OCc2ccccc2)cc1)C(=O)Nc1nc2c(s1)CCN(Cc1ccccc1)C2,-24.8%
20,COc1ccc(NC(=O)CCn2cc(C)c3ccccc32)cc1,-5.7%
21,COc1ccc(OC)c(NS(=O)(=O)c2ccc(-c3coc(C)n3)cc2)c1,29.1%
22,CC(=O)N1[C@H](C)C=C[C@]1(Cc1ccccc1)C(=O)NCc1cc(F)cc(C(F)(F)F)c1,5.4%
23,O=[N+]([O-])c1ccccc1S(=O)(=O)c1ccccc1,-2.8%
24,O=C(N/N=C/c1cccc2nccnc12)c1ccccc1O,6%

row,SMILES,inhibition
1,CC1c2ccccc2SC(CCCN(C)C)c2ccccc21 (stereo not drawn),59.5% (active)
2,COc1ccc(S(=O)(=O)N2Cc3ccccc3CC2C(=O)N2CCOCC2)cc1 (stereo not drawn),3.2%
3,COC(=O)c1ccc(C23CC4(C2)[C@H](CN(Cc2ccc(-c5ccccc5)cc2)[C@@H]4c2ccccc2)C3c2ccc(Cl)nc2)cc1 (stereo partly drawn),-11.8%
4,CC1CN(C(=O)CCNC(=O)c2ccc(Cl)cc2)CC(C)O1 (stereo not drawn),-15.6%
5,CCS(=O)(=O)N1CCN(S(=O)(=O)c2ccc3c(c2)OCCO3)CC1,24.1%
6,Cc1cc(C)c2nc(C(F)(F)F)c(C#N)c(N)c2c1,76.9% (active)
7,C[C@]1(C(=O)NCCc2c[nH]c3ccccc23)C=C[C@@H](Cc2ccccc2)N1C(=O)c1ccccc1,84.6% (active)
8,Oc1ccc(N=Nc2ccc3c(c2)OCCO3)c2ncccc12,106% (active)
9,COc1ccc(N2CC(C(=O)Nc3nnc(SCc4cccnc4)s3)CC2=O)cc1 (stereo not drawn),-15.4%
10,Cc1cc(/C=C2/SC(=S)N(c3ccc([N+](=O)[O-])cc3)C2=O)c(C)n1-c1cccnc1,74.8% (active)
11,O=C(Cn1c(=O)[nH]c2ccccc2c1=O)Nc1cccnc1,-10.3%
12,CCOP(=O)(OCC)C1NC(=O)N(c2ccccc2)C1=O (stereo not drawn),-1.7%
13,CC(C)(C)C1CCC(=NNC(=S)Nc2cccnc2)CC1 (stereo not drawn),-17.4%
14,COC(=O)c1ccc(C(=O)OC)c(NC2=NS(=O)(=O)c3ccccc32)c1,-20.3%
15,COc1ccc([N+](=O)[O-])c(S(=O)(=O)c2ccccc2)n1,61.7% (active)
16,CCNc1nc(NCC)n2c(SCC(=O)Nc3ccccc3[N+](=O)[O-])nnc2n1,-16.6%
17,CC(NC(=O)C1CCCC1)C1CC2CCC1C2 (stereo not drawn),96.5% (active)
18,O=C(Nc1sc2c(c1C(=O)O)CCC2)c1ccccc1Cl,17.5%
19,CCc1cc(=O)oc2cc(C)cc(OCC(C)=O)c12,-8.5%
20,N#Cc1cc([N+](=O)[O-])ccc1NCC1CCCO1 (stereo not drawn),-26.2%
21,CC(C)Cn1c(N)c(C(=O)COC(=O)c2ccc(O)cc2)c(=O)n(C)c1=O,-0.8%
